Experimental data as given in the supplement of paper PMC6555819.

What was measured:
Assay in all cases: PBM binding z-score (relative to random genomic background probes); higher = stronger binding; sequences stand for … in GC…GCGATTGACAGCGTAGAATGAAGG
[1] = system: FXR:RXRa (NR concentration 270 nM, RXRa partner concentration 90 nM)
Procedure, shortened: (§1)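 Scanned fluorescence from custom Agilent 4×180K protein-binding microarrays was regression-normalized. Binding z-scores use random background probes as reference. Ligand-free nuclear receptor dimers were incubated on the arrays for 1 h and detected with antibodies against each partner (one per run).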

[2] = system: LXRa:RXRa (NR concentration 270 nM, RXRa partner concentration 90 nM)
Procedure, shortened: as §1

[3] = system: LXRa homodimer (NR concentration 270 nM)
Procedure, shortened: as §1

[4] = system: LXRb:RXRa (NR concentration 270 nM, RXRa partner concentration 90 nM)
Procedure, shortened: as §1

[5] = system: LXRb homodimer (NR concentration 270 nM)
Procedure, shortened: as §1

[6] = system: PPARa:RXRa (NR concentration 270 nM, RXRa partner concentration 90 nM)
Procedure, shortened: as §1

[7] = system: PPARg:RXRa (NR concentration 180 nM, RXRa partner concentration 90 nM)
Procedure, shortened: as §1

[8] = system: PPARg:RXRa 270nM:90nM, anti-RXR (NR concentration 270 nM, RXRa partner concentration 90 nM)
Procedure, shortened: as §1

[9] = system: PPARg:RXRa 30nM:10nM, anti-RXR (NR concentration 30 nM, RXRa partner concentration 10 nM)
Procedure, shortened: as §1

[10] = system: PPARg:RXRa 90nM:30nM, anti-RXR (NR concentration 90 nM, RXRa partner concentration 30 nM)
Procedure, shortened: as §1

[11] = system: PPARg:RXRa DBDmut IVT, anti-RXR (DBD mutation: RXRa K156A/R161A, NR concentration 270 nM, RXRa partner concentration 90 nM)
Procedure, shortened: as §1

[12] = system: PPARg:RXRa IVT, anti-PPARg (NR concentration 270 nM, RXRa partner concentration 90 nM)
Procedure, shortened: as §1

[13] = system: PPARg DBDmut:RXRa IVT, anti-PPARg (DBD mutation: PPARg1 K132A/R137A, NR concentration 270 nM, RXRa partner concentration 90 nM)
Procedure, shortened: as §1

[14] = system: PPARg DBDmut IVT, anti-PPARg (DBD mutation: PPARg1 K132A/R137A, NR concentration 270 nM)
Procedure, shortened: as §1

[15] = system: PPARg homodimer (NR concentration 180 nM)
Procedure, shortened: as §1

[16] = system: PXR:RXRa (NR concentration 270 nM, RXRa partner concentration 90 nM)
Procedure, shortened: as §1

[17] = system: PXR homodimer (NR concentration 270 nM)
Procedure, shortened: as §1

[18] = system: RARa:RXR (NR concentration 270 nM, RXRa partner concentration 90 nM)
Procedure, shortened: as §1

[19] = system: RARa homodimer (NR concentration 270 nM)
Procedure, shortened: as §1

[20] = system: RARb:RXRa (NR concentration 270 nM, RXRa partner concentration 90 nM)
Procedure, shortened: as §1

| Sequence | PBM binding z-score [1] | PBM binding z-score [2] | PBM binding z-score [3] | PBM binding z-score [4] | PBM binding z-score [5] | PBM binding z-score [6] | PBM binding z-score [7] | PBM binding z-score [8] | PBM binding z-score [9] | PBM binding z-score [10] | PBM binding z-score [11] | PBM binding z-score [12] | PBM binding z-score [13] | PBM binding z-score [14] | PBM binding z-score [15] | PBM binding z-score [16] | PBM binding z-score [17] | PBM binding z-score [18] | PBM binding z-score [19] | PBM binding z-score [20] |
| --- | --- | --- | --- | --- | --- | --- | --- | --- | --- | --- | --- | --- | --- | --- | --- | --- | --- | --- | --- | --- |
| GATACAGGGTCAGCTAGAGGCCAGCGTATGGAAA | 4.35 | 2.75 | -0.301 | 2.11 | -1.03 | 4.37 | 3.18 | 3.49 | 0.694 | 1.92 | 1.62 | 2.35 | -0.653 | -0.347 | 2.22 | 2.97 | -0.477 | 4.55 | -0.0319 | 4.21 |
| ACTATTAGTTGAGACGAGGGTAACCGATAGGTTG | 0.247 | 0.035 | -0.0924 | -0.182 | 0.187 | -0.0411 | 0.515 | 0.0504 | 0.213 | 0.176 | 0.111 | 0.339 | 0.757 | 0.539 | 0.211 | 0.245 | 0.43 | 0.64 | 0.125 | 0.342 |
| CTCTAAAGGTCGGTTGAGGTGAGTATACGGATAA | 2.41 | 2.21 | 0.211 | 1.61 | 0.152 | 2.87 | 0.622 | 1.44 | 0.122 | 0.958 | 0.506 | 1.04 | 0.0568 | 0.0389 | 1.04 | 3.48 | 0.187 | 2.31 | -0.146 | 3.31 |
| CGAACTAGGTCAAGGACAGTGATTCTCCGCACGC | 3.46 | 2.21 | 0.289 | 1.56 | -0.542 | 4.8 | 7.19 | 6.34 | 3.52 | 5.66 | 8.31 | 8.3 | 2.89 | 2.07 | 1.69 | 1.37 | -0.0135 | 2.28 | 0.11 | 4.21 |
| ACAGATAGGTGAGTGAAGGTAACTCAGCTGGACG | 0.482 | 0.0886 | -0.209 | -0.39 | -0.76 | 0.462 | 0.821 | 0.426 | -0.17 | 0.325 | 1.53 | 1.14 | 0.306 | -0.218 | 0.357 | -0.303 | -0.159 | 0.0919 | -0.566 | 0.558 |
| CGTCACAGTTCAACTAAGGTAACGTAAAGCACGC | 3.5 | 3.37 | 1.17 | 2.07 | 0.36 | 3.14 | 1.61 | 1.49 | 0.576 | 0.859 | 0.343 | 1.09 | 0.467 | 1.1 | 1.58 | 3.88 | 1.47 | 2.28 | 0.677 | 3.1 |
| ACTATTAGTTGACCTAGGGCAACCGATACGACGC | 1.76 | 2.47 | 2.09 | 2.31 | 1.09 | 2.52 | 1.71 | 1.48 | 0.386 | 0.958 | 1.31 | 2.56 | 0.917 | 1.25 | 1.64 | 2.05 | 0.901 | 2.79 | 0.637 | 2.18 |
| GTACCAAGGTGGATAGGTCGTTGATGAGTAGGCG | -0.366 | -0.16 | -0.154 | -0.255 | -0.708 | 0.372 | 0.422 | 0.293 | -0.451 | 0.026 | -0.637 | -0.0801 | -1.52 | -1.37 | 0.672 | -0.207 | 0.137 | -0.144 | 0.114 | 0.368 |
| GCTCGGAGTACAAGGTCAGAGCTTTGTCCGTAGA | 1.17 | 1.6 | 0.0814 | 1 | -0.761 | 2.17 | 0.501 | 1.48 | -0.171 | 0.497 | 0.542 | 0.648 | -1.36 | -1.01 | 1.73 | 1.67 | -0.101 | 2.14 | -0.729 | 3.07 |
| CAAACTAGGTCACACAGGTCAAAGTCCGTGCGTA | 5.67 | 5.43 | 4.2 | 4.82 | 0.995 | 5.71 | 9.3 | 7.72 | 5.14 | 7.46 | 8.75 | 9.19 | 1.71 | 1.11 | 2.43 | 4.78 | 4.14 | 4.85 | 0.759 | 4.59 |
| TCTTGTAGATCAGGCAGGTTAAGAAAGCCTGAGT | 0.09 | 0.00615 | -0.308 | 0.209 | -0.455 | 0.43 | -0.505 | 0.864 | 2.52 | 1.62 | 1.29 | -0.151 | 0.127 | -0.335 | -0.356 | 0.175 | -0.218 | 0.0754 | 0.0377 | 0.0689 |
| GATACAGGGTCAAGGCGAGAGTACGCGTATTGAT | 6.79 | 4.05 | -0.0981 | 3.74 | 0.243 | 5.39 | 5.7 | 5.39 | 2.2 | 4.05 | 2.65 | 3.72 | 2.63 | 0.177 | 3.25 | 3.76 | 0.46 | 4.83 | 1.14 | 4.37 |
| CCGACTGGGGCTTAAGGTTACCATAAGCCAGCCC | 0.202 | 1.84 | -0.512 | 0.703 | -1.22 | 0.992 | 0.91 | 1.99 | -0.108 | 1.29 | 0.244 | 0.428 | -1.39 | -1.88 | 0.217 | 0.141 | -0.395 | 1.08 | -0.504 | 0.868 |
| CGAACTAGGTCATCCAGGACAGTGGATACATTGA | 4.72 | 2.32 | 0.245 | 1.99 | 0.307 | 4.9 | 7.83 | 5.84 | 4.33 | 5.96 | 7.91 | 7.98 | 1.6 | 0.738 | 2.41 | 1.89 | 1.23 | 2.52 | 1.24 | 4.03 |
